HT1080 IDH1KD tx = qHTS for induction of synthetic lethality in tumor cells producing 2HG: qHTS for the HT-1080-IDH1KD cell line; HT-1080 IDH1 knockdown viability, ATP luminescence, 48 h; Potency, µM (doses to about 46.1 µM), inactives show top-dose activity, negative = toxicity, most hits filed as cytotoxic; actives 2% (n = 360,000); AID 686971, 2013;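 note: potency is the fitted concentration of half-maximal effect; 0% = DMSO wells and -100% = cell-free medium wells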
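Cytotoxicity counter-line: IDH1KD HT-1080, 48 h, CellTiter-Glo. Curves classed by r2, magnitude and activity.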
IL1B secr inh = qHTS for Inhibitors of Inflammasome Signaling: IL-1-beta AlphaLISA Primary Screen; THP-1 LPS/ATP IL-1B secretion, AlphaLISA, 16 h; active compounds read low; activity change, % at 57.5 µM; actives 4.7% (n = 360,000); AID 743279, 2014; in the data active = activity change below about -50%; inconclusive = mostly about -30% to -49%
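THP-1 cells pretreated 1 hr with compounds (up to 57.5 uM final), then stimulated with LPS (250 ng/mL final) plus ATP (1.25 mM final); secreted IL-1B measured by AlphaLISA after 16 hr, decreased signal indicating inhibition.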
TDP1 cell CPT = qHTS for Inhibitors of human tyrosyl-DNA phosphodiesterase 1 (TDP1): qHTS in cells in presence of CPT; AID 686979, 2013; Potency, µM (doses to about 46.2 µM), for the others: top-dose activity change, negative = growth inhibition, actives largely listed as inhibitors; chicken DT40 Tdp1-/-;hTDP1 cells + 20 nM CPT, ATP luminescence, 48 h; actives 12% (n = 420,000); note: potency is the fitted concentration of half-maximal effect; nearly all actives have a fitted effect of over 55% in size
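Chicken DT40 Tdp1-/- cells complemented with human TDP1, 400 cells/well, exposed to compounds plus 20 nM camptothecin for at least 48 h at 37 C; viability read as ATP content by CellTiter-Glo luminescence.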
12-LOX inh = Primary qHTS assay for inhibitors of human arachidonate 12S-lipoxygenase (ALOX12): Round 2; purified 12hLO, xylenol orange hydroperoxide absorbance; actives 1.1% (n = 580,000); Potency, µM (top dose mostly 108 µM), inactives show at the highest dose activity change, negative = inhibition, usual class: inhibitors; note: potency is the fitted concentration of half-maximal effect
Target sequence (P18054 whole entry, looked up): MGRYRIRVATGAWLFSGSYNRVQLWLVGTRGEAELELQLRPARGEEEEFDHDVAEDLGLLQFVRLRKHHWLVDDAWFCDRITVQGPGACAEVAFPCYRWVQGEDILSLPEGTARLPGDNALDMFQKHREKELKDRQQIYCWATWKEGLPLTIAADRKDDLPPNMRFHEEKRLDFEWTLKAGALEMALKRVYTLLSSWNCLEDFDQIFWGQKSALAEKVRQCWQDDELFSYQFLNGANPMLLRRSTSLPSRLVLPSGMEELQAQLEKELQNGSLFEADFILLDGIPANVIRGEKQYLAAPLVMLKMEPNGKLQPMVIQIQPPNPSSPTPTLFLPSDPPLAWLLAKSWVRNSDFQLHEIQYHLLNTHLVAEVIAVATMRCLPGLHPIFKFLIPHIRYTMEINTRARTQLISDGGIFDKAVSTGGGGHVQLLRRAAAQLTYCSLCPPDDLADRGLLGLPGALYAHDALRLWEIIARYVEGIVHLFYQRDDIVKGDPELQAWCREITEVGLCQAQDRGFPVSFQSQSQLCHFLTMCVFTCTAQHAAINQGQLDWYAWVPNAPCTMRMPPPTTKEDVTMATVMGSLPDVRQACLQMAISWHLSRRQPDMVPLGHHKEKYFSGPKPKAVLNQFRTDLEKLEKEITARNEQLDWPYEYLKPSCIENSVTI
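Purified human 12hLO at 150 nM in 25 mM Hepes, 0.01% Triton X-100, pH 7.0, preincubated 15 min at room temperature with compound. Reaction started with 40 uM arachidonic acid, 30 min at room temperature. Hydroperoxide measured by Fe-xylenol orange, 573/405 nm absorbance ratio.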
HT1080-NT tox = qHTS for induction of synthetic lethality in tumor cells producing 2HG: qHTS for the HT-1080-NT fibrosarcoma cell line. HT-1080-NT fibrosarcoma viability, CellTiter-Glo ATP luminescence, 48 h. Potency, µM (series often up to 46.1 µM), for the others: top-dose activity, negative = less viability, actives largely listed as cytotoxic. actives 1.6% (n = 360,000);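 note: NT is the 2HG producing partner of a matched IDH1 knockdown line; potency is the fitted concentration of half-maximal effect; 0% = DMSO-treated cells and -100% = media-only wells without cells; nearly all actives have a fitted effect of over 55% in size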
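Viability by CellTiter-Glo luminescence after 48 h compound exposure at 37C of HT-1080-NT cells (750/well, RPMI, 5% FBS). % activity scaled between DMSO wells and medium-only wells, then curve-fitted and categorized by curve class.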
TDP1 cell noCPT = qHTS for Inhibitors of human tyrosyl-DNA phosphodiesterase 1 (TDP1): qHTS in cells in absence of CPT; Potency, µM (highest dose often 46.2 µM), inactives show at the highest dose activity change, negative = growth inhibition, hits mostly inhibitors; actives 15% (n = 420,000); DT40 Tdp1-/- hTDP1 cells, no CPT, ATP luminescence, 48 h; AID 686978, 2013; note: potency is the fitted concentration of half-maximal effect; nearly all actives have a fitted effect of over 55% in size
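Seeded 400 DT40-hTDP1 cells/well (vehicle DMSO, no 20 nM CPT); pinned compounds; ≥48 hr at 37 °C; CellTiter-Glo luminescence as viability measure.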
Active calls of the source: *; i = inactive; ? = inconclusive; · = no result shown; [ ] = another dose, or the depositor's remark. Shown is part of a subset that was picked to be rich in hits. Unless noted, calls come from the whole dose curve; as a rule, active = well fitted curve in the direction sought with a large enough effect; inconclusive = small, poorly fitted or top-dose-only effect, or another doubt; inactive = no such curve, though single readings can be large; an effect the other way counts as inactive or inconclusive. Unless noted, % is set by controls: 0 for no effect and ±100 for the full control effect.

SMILES	HT1080 IDH1KD tx	IL1B secr inh	TDP1 cell CPT	12-LOX inh	HT1080-NT tox	TDP1 cell noCPT
CCOc1cc(/C=C2\SC(=S)N(N3CCOCC3)C2=O)ccc1O	7%	4	-3%	9%	3%	-21%
CCOC(=O)C(=CNc1cc(OC)ccc1-n1cccc1)C(=O)OCC	-9%	?	?	26%	-2%	21µM*
COc1ccccc1S(=O)(=O)CC(O)COc1ccc(F)cc1Cl (stereo not drawn)	-2%	-62*	-9%	-17%	-13%	-32%
Oc1c(Cl)cc(Cl)cc1Sc1cc(Cl)cc(Cl)c1O	·	·	?	·	·	23µM*
COc1ccc(-c2cc(-c3ccccc3)nc(NN)n2)cc1OC	?	?	3.7µM*	?	?	?
Fc1cccc(-c2cnc([C@@H]3COCCN3C3CCCCC3)[nH]2)c1	·	·	·	21%[176 µM]	·	·
CCCN1CCC2(CCN([S+](=O)([O-])c3cccc(OC)c3)CC2)Oc2ccccc21	·	·	·	-2%	·	·
COC(=O)Cn1c(C)nc([N+](=O)[O-])c1Br	13%	?	-30%	2%	9%	?
Cc1csc2nc(CCNS(=O)(=O)c3ccc4c(c3)OCCO4)cn12	8%	-14	-9%	18%	0%	-14%
COc1ccccc1CCn1c(=O)c(-c2ccc(Cl)cc2)nc2cncnc21	·	·	?	230%	·	?
CC(C)Oc1ccc(NC(=O)CCC(=O)O)cc1	-2%	-1	-5%	0%	4%	1%
C#CCN(C(=O)c1cc(COc2ccc(C)c(C)c2)on1)C1CCCCC1	2%	i	?	2%	-1%	23µM*
Cc1ccc(NC(=O)c2ccccc2Oc2ccccc2)cc1S(=O)(=O)N(C)C	·	·	·	-6%	·	·
Cc1nncn1C1CCN(S(=O)(=O)c2ccc(F)c(F)c2)CC1	·	·	·	15%	·	·
COc1ccc(/C=C/c2ccc3ccccc3n2)c(OC)c1	·	·	16µM*	·	·	11µM*
C#Cc1ccc(NC(=O)C2(C)CCN2C(=O)C2(c3ccccc3)CCCC2)cc1 (stereo not drawn)	?	?	23µM*	-10%	?	16µM*
CC[N+](C)(CC)CCCOC(=O)C1(c2ccccc2)CCCC1	·	·	·	20µM*	·	·
Cc1ccc(Cl)cc1N1CCN(CCCNC(=O)c2ccc3nc(N4CCCCC4)sc3c2)CC1	·	·	21µM*	-15%	·	12µM*
CCCSc1oc(-c2ccco2)nc1S(=O)(=O)c1ccc(Cl)cc1	·	·	?	40µM*	·	?
O=C(NC(c1ccccc1)c1ccccn1)C1CCN(CC(F)(F)F)CC1 (stereo not drawn)	·	·	·	-23%	·	·
CCc1cccc(OCC(=O)c2ccc3c(c2)N(CCCC(=O)NCC2CC2)C(=O)CO3)c1	·	·	·	20%	·	·
NCCCNc1nc(N)c([N+](=O)[O-])c(NC2CCCCC2)n1	?	-16	4.1µM*	-19%	-27%	3.7µM*
Cc1ccc(-n2c(Cc3ccccc3)nnc2SCc2nc(-c3cccs3)no2)cc1C	·	·	?	-16%	·	23µM*
NC(=S)N/N=C/c1ccccc1OC(=O)/C=C/c1ccccc1	-1%	?	5.2µM*	5.6µM*	4%	0.52µM*
CSCCC(NS(=O)(=O)c1cccs1)C(=O)NCc1ccc(C)cc1 (stereo not drawn)	6%	17	-26%	-16%	1%	?
SMILES	HT1080 IDH1KD tx	IL1B secr inh	TDP1 cell CPT	12-LOX inh	HT1080-NT tox	TDP1 cell noCPT
CCCNC(=O)N(C1CCOCC1)C1CCN(C(=O)c2ccc(C)c(F)c2)CC1	·	·	·	35%	·	·
CCCCc1cc(C[C@H]2CNCC[C@H]2CC(=O)N2CCC(Cc3ccccc3)CC2)no1	·	·	·	55%	·	·
COc1ccccc1N1CCN(C(=O)CCc2ccc(S(=O)(=O)NCC(C)C)cc2)CC1	-4%	0	?	0%[57.4 µM]	-11%	23µM*
CCOc1cccc2cc(C(=O)Oc3ccc(OC)cc3)c(=O)oc12	6%	6	4%	35µM*	2%	5%
Cc1cc2c(cc1C)CSC(c1cc(Cl)ccc1O)SC2	·	·	·	13µM*	·	·
Cc1ccc(C)c(N(C(=O)Cn2nnc3ccccc32)C(C(=O)NC(C)(C)C)c2ccsc2)c1 (stereo not drawn)	-13%[9.24 µM]	30	23µM*	-18%	4%	?
NCC(c1ccccc1)c1ccccc1	·	·	·	1%	·	·
COc1ccc(-c2cc(N3CCCN(C(=O)c4cnccn4)CC3)n[nH]2)cc1	·	·	·	45%	·	·
COc1ccccc1C(=O)Nc1ccc2nc(SCCOc3ccccc3C)sc2c1	·	·	16µM*	-18%	·	18µM*
C/C(=N/O)c1cnn(-c2ccccc2)c1C	·	·	·	36%	·	·
O=C(NNC(=O)C1CC1)c1cc(Br)c(Br)s1	7%	-8	-26%	11%	14%	14%
CC(=O)C[C@H]1c2cc(F)cc(F)c2S(=O)(=O)N1C1CCN(Cc2ccccc2)CC1	·	·	5.6µM*	·	·	4µM*
O=c1cc(Br)c(O)c(Br)cc1Br	15%	?	?	?	9%	18µM*
O=C(CN1C(=O)/C(=C\c2ccco2)SC1=S)Nc1ccc(O)cc1C(=O)O	0%	-1	-8%	25µM*	1%	0%
NC(Cc1ccccc1)c1csc(NC(=O)Nc2ccccc2Oc2ccccc2)n1 (stereo not drawn)	?	?	-110%	?	?	21µM*
C/C(=N\Nc1nc2ccccc2s1)c1ccc2c(c1)OCO2	-30%	12	?	0%	-29%	-94%
COc1cc(=O)n2c(c1C(=O)Nc1ccc(C(F)(F)F)cc1)CCCC2	·	·	·	37%	·	·
